Screening results as filed in PubChem BioAssay.
DT40 TDP1 CPT = qHTS for Inhibitors of human tyrosyl-DNA phosphodiesterase 1 (TDP1): qHTS in cells in presence of CPT. Potency, µM (top dose mostly 46.2 µM), hits mostly inhibitors. hit rate 12% among 420,000. chicken DT40 Tdp1-/-;hTDP1 cells + 20 nM CPT, ATP luminescence, 48 h. AID 686979, 2013; note: nearly all actives have a fitted effect of over 55% in size
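Chicken DT40 Tdp1-/- cells stably complemented with human TDP1 were seeded at 400 cells/well in medium containing 20 nM camptothecin, exposed to pin-transferred compounds, and grown at 37 °C for at least 48 hr. Viability was read as ATP luminescence.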
HepG2 tox-1 = qHTS for Inhibitors of TGF-b: Cytotox Counterscreen; HepG2 CAGA-GFP viability, ATP luminescence, 18 h; hit rate 0.76% among 410,000; Potency, µM (series often up to 46.1 µM), usual class: cytotoxic
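HepG2 CAGA-GFP cells (1000/well, DMEM with 1% FBS) received compound, then TGF-beta at 500 pg/mL final, and were incubated 18 hours at 37 degrees C. Viability was read by CellTiter-Glo luminescence. Media-only wells were set as complete cell-killing and DMSO as no toxicity.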
HT1080-NT tox = qHTS for induction of synthetic lethality in tumor cells producing 2HG: qHTS for the HT-1080-NT fibrosarcoma cell line; HT-1080-NT fibrosarcoma viability, CellTiter-Glo ATP luminescence, 48 h; Potency, µM (doses to about 46.1 µM), actives largely listed as cytotoxic; hit rate 1.6% among 360,000;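 note: NT is the 2HG producing partner of a matched IDH1 knockdown line; nearly all actives have a fitted effect of over 55% in size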
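HT-1080-NT; 750 cells/well; 5% FBS RPMI; 48 h compound, 37 degrees C; CellTiter-Glo luminescence; curve fitting and curve-class assignment.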
TGFb SMAD3 inh = qHTS for Inhibitors of TGF-b. HepG2 CAGA-GFP TGF-b/SMAD3 reporter, GFP fluorescence, 18 h; TGF-beta stimulated, 500 pg/mL final. Potency, µM (doses to about 46.1 µM), actives largely listed as inhibitors. hit rate 1.2% among 410,000. AID 588855, 2011; note: nearly all actives have a fitted effect of over 65% in size
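Inhibition of TGF-beta-driven CAGA-GFP reporter expression in HEPG2 cells is measured by cellular GFP fluorescence after 18 h stimulation with 500 pg/mL recombinant TGF-beta in 1% FBS medium at 37 degrees C.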
DT40 TDP1 no CPT = qHTS for Inhibitors of human tyrosyl-DNA phosphodiesterase 1 (TDP1): qHTS in cells in absence of CPT | DT40 Tdp1-/- hTDP1 cells, no CPT, ATP luminescence, 48 h | Potency, µM (top dose mostly 46.2 µM), most hits filed as inhibitors | hit rate 15% among 420,000 | AID 686978, 2013; note: nearly all actives have a fitted effect of over 55% in size
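A cellular qHTS used chicken DT40 cells lacking endogenous Tdp1 but carrying stably transfected human TDP1. Compounds were applied without camptothecin, and cell growth kinetics were judged by ATP-dependent luminescence after ≥48 hr.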
HT1080 IDH1KD tx = qHTS for induction of synthetic lethality in tumor cells producing 2HG: qHTS for the HT-1080-IDH1KD cell line. HT-1080 IDH1 knockdown viability, ATP luminescence, 48 h. hit rate 2% among 360,000. Potency, µM (top dose mostly 46.1 µM), usual class: cytotoxic
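Using the IDH1-knockdown HT-1080 line run in the same batch and compound series as the NT line, viability after 48 h at 37 °C was determined by CellTiter-Glo luminescence and expressed as % activity.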
TGFb CAGA inh = qHTS for Inhibitors of TGF-b: Confirmation of Cherry Picks. HepG2 CAGA-GFP TGF-b reporter, GFP fluorescence, 18 h; cells stimulated with TGF-beta, 500 pg/mL. AID 720534, 2013. hit rate 63% among 1,600. shares compounds with TGFb SMAD3 inh. Potency, µM (titrated, usually from 46.1 µM), hits mostly inhibitors; note: nearly all actives have a fitted effect of over 65% in size
HepG2 tox-2 = qHTS for Inhibitors of TGF-b: Cytotox Counterscreen for Cherry Picks. shares compounds with TGFb SMAD3 inh. Potency, µM (doses to about 46.1 µM), hits mostly inhibitors. HepG2 CAGA-GFP viability, ATP luminescence, 18 h; cells stimulated with TGF-beta, 500 pg/mL. hit rate 27% among 1,600; note: nearly all actives have a fitted effect of over 70% in size
TGFb CCL64 inh = qHTS for Inhibitors of TGF-b: CCL64 Cells Orthogonal Assay for Cherry Picks | shares compounds with TGFb SMAD3 inh | Potency, µM (highest dose often 46.1 µM), actives largely listed as inhibitors | CCL64 CAGA-GFP reporter, TGF-b stimulated, GFP fluorescence, 18 h | hit rate 41% among 1,600 | AID 720536, 2013; note: nearly all actives have a fitted effect of over 65% in size
COP TGFb inh = qHTS for Inhibitors of TGF-b: Hit Validation in HepG2 Cells using COP promoter. shares compounds with TGFb SMAD3 inh. HepG2 COP-GFP TGF-b reporter, GFP fluorescence, 18 h; cells stimulated by added recombinant TGF-beta. Potency, µM (top dose mostly 46.1 µM), hits mostly inhibitors. hit rate 3% among 1,600; note: nearly all actives have a fitted effect of over 70% in size
Each line names hits and unclear results; the compound was inactive in the other large screens (follow-up assays come after a bar, where shown). Hits are enriched below; roughly 17% of the tested compounds scored in any of these assays. Calls come from the whole dose curve; as a rule, active = well fitted curve in the direction sought with a large enough effect; inconclusive = small, poorly fitted or top-dose-only effect, or another doubt; inactive = no such curve, though single readings can be large; an effect the other way counts as inactive or inconclusive.

CC(C)(C)OC(=O)[C@H](Cc1ccccc1)NC(=O)c1nc[nH]c1C(=O)N[C@@H](Cc1ccccc1)C(=O)OC(C)(C)C	DT40 TDP1 CPT 14.6µM, TGFb SMAD3 inh 12.6µM, DT40 TDP1 no CPT 18.4µM, HT1080 IDH1KD tx inconclusive | TGFb CAGA inh 14.6µM | HepG2 tox-2 inconclusive | TGFb CCL64 inh inconclusive | COP TGFb inh inactive
CC(=O)Nc1ccc(S(=O)(=O)N(C)CC(=O)OC(C)C(=O)NC2(C#N)CCCCC2)cc1 (stereo unspecified)	none
O=C1c2cccc3c(Nc4ccccc4Cl)c([N+](=O)[O-])cc(c23)C(=O)N1CCO	DT40 TDP1 CPT inconclusive, TGFb SMAD3 inh inconclusive, DT40 TDP1 no CPT inconclusive
CN(CC(=O)N1CCN(Cc2ccccc2)CC1)C(=O)Cc1cccc2ccccc12	DT40 TDP1 CPT 13µM, TGFb SMAD3 inh 14.1µM, DT40 TDP1 no CPT 13µM | TGFb CAGA inh inconclusive | HepG2 tox-2 inactive | TGFb CCL64 inh inactive | COP TGFb inh inactive
CN(Cc1ccccc1)C(=O)c1[nH]cnc1C(=O)Nc1cccc(Cl)c1	DT40 TDP1 CPT inconclusive, TGFb SMAD3 inh inconclusive, DT40 TDP1 no CPT inconclusive | TGFb CAGA inh inconclusive | HepG2 tox-2 inconclusive | TGFb CCL64 inh inactive | COP TGFb inh inactive
C[C@]12c3[nH]c4cc(-c5ccco5)ccc4c3CCN1C(=O)[C@@H](CC(=O)NCCc1ccccn1)C[C@@H]2C(=O)N1CCCCC1	DT40 TDP1 CPT inconclusive, TGFb SMAD3 inh inconclusive, DT40 TDP1 no CPT inconclusive | TGFb CAGA inh inconclusive | HepG2 tox-2 inactive | TGFb CCL64 inh inactive | COP TGFb inh inactive
O=C(c1cc(-c2ccncc2)nc2ccccc12)N1CCN(c2ccccc2O)CC1	DT40 TDP1 CPT inconclusive, DT40 TDP1 no CPT inconclusive
CN(Cc1cccs1)c1nc(-c2cccnc2)nc2ccccc12	DT40 TDP1 CPT 23.1µM, TGFb SMAD3 inh 14.1µM, DT40 TDP1 no CPT inconclusive | TGFb CAGA inh 25.9µM | HepG2 tox-2 inconclusive | TGFb CCL64 inh 18.4µM | COP TGFb inh inactive
O=c1ccc(-c2nc3ccccc3n2Cc2ccccc2Cl)c[nH]1	DT40 TDP1 no CPT inconclusive
Cc1ccc2nc(-c3ccccc3C)c(CN(CC3CCCO3)C(=O)c3cccs3)cc2c1 (stereo unspecified)	none (no result: HepG2 tox-1, HT1080-NT tox, TGFb SMAD3 inh, HT1080 IDH1KD tx)
CC(C)(C)OC(=O)[C@H](Cc1ccccc1)NC(=O)c1[nH]cnc1C(=O)Nc1cccc(Cl)c1	DT40 TDP1 CPT inconclusive, HT1080-NT tox inconclusive, TGFb SMAD3 inh 10µM, DT40 TDP1 no CPT inconclusive, HT1080 IDH1KD tx inconclusive | TGFb CAGA inh 20.6µM | HepG2 tox-2 18.4µM | TGFb CCL64 inh inconclusive | COP TGFb inh inactive
COc1cccc(NC(=S)N2CCC(NC(=O)c3ccco3)CC2)c1	none
